# Laboratory results from PubChem BioAssay AID588689 (Southern Research Specialized Biocontainment Screening …, 2011).
# The campaign covered roughly 340,000 compounds. About 1,000 (0.29%) were called active. Cut-off read from the data, not from the text of the source: inconclusive = inhibition above about 29% without an active follow-up result; inactive = below that. The list is a sample of the results. Results with a measured potency or affinity are listed apart.
# Biological target: Genome polyprotein (Dengue virus type 2 (strain 16681-PDK53)) (UniProt P29991)
# Experiment: flavivirus cap methylation enzyme inhibition – biochemical, confirmation dose response, primary screen (AID 588689)
# Conditions: Dengue-2 NS5 methyltransferase capping enzyme assay, at 25 µM, stronger effect = higher value
# [1] = measured here: pilot screen replicate inhibition
SMILES,inhibition,inhibition [1]
CCN(CC(=O)Nc1ccccc1C(F)(F)F)C(=O)c1ccc2c(c1)NC(=O)C(C)S2 (stereo unspecified),-4.95% (inactive),–
NC(=O)C1CCN(C(=O)c2ccc3c(=O)n(Cc4ccco4)c(SCc4ccc([N+](=O)[O-])cc4)nc3c2)CC1,12.3% (inactive),–
CC1(NC(=O)N2CCOCC2)CCS(=O)(=O)C1 (stereo unspecified),0% (inactive),–
CC1(C)CC(=O)C(C(C2=C(O)CC(C)(C)CC2=O)c2ccc(Cl)c([N+](=O)[O-])c2)C(=O)C1 (stereo unspecified),-1.46% (inactive),–
CC1(C)CC(=O)C(C(C2=C(O)CC(C)(C)CC2=O)c2ccc([N+](=O)[O-])cc2)C(=O)C1 (stereo unspecified),1.82% (inactive),–
COc1cc(C(=O)NCC(=O)N2CCN(S(=O)(=O)c3ccccc3C(F)(F)F)CC2)cc(OC)c1OC,-3.36% (inactive),–
O=c1sc2ccccc2c(N2CCOCC2)c1[N+](=O)[O-],-3.49% (inactive),–
C=CSc1sc(Cl)c(N2CCOCC2)c1[N+](=O)[O-],0% (inactive),–
CC1CN(C2=NC(=O)/C(=C3/C(=O)N(Cc4ccc(F)cc4)c4ccccc43)S2)CC(C)O1 (stereo unspecified),-3.91% (inactive),–
NN1C(=O)/C(=C2/Sc3ccccc3N2CCCS(=O)(=O)O)SC1=S,-12.9% (inactive),–
O=C(O)CCN1C(=O)C(=C2CCCCCC2)SC1=S,10.4% (inactive),–
O=C(O)CCN1C(=O)/C(=C2\C(=O)N(Cc3ccccc3Cl)c3ccccc32)SC1=S,22.2% (inactive),–
COCCN1C(=O)/C(=C2/C(=O)N(CC(=O)Nc3ccccc3Cl)c3ccccc32)SC1=S,6.48% (inactive),–
CN1C(=O)/C(=C2\SC(=S)N(CCCCCC(=O)O)C2=O)c2ccccc21,-1.55% (inactive),–
CC(C)NC(=O)COC(=O)c1ccccc1Oc1ccccc1,-2.2% (inactive),–
CCOC(=O)C1=C(C)N=c2s/c(=C\c3ccc(OCC(=O)O)c(OC)c3)c(=O)n2C1c1ccc(OC)cc1 (stereo unspecified),-8.46% (inactive),–
CCOC(=O)C1=C(C)N=c2s/c(=C3/C(=O)Nc4ccccc43)c(=O)n2C1c1ccc(C)cc1 (stereo unspecified),22.8% (inactive),–
O=C(NN=C1CCCC1)c1ccc(Cl)cc1,-2.6% (inactive),–
O=C1CCC/C(=N\NC(=O)COc2ccc(Cl)cc2)C1,3.18% (inactive),–
O=C(CSc1nccc(=O)[nH]1)Nc1ccc(S(=O)(=O)N2CCOCC2)cc1,0% (inactive),–
Cc1ccc(CNC(=O)CCn2ccc3cc(S(=O)(=O)N4CCCC4)ccc32)cc1,-4.92% (inactive),–
Cc1onc(-c2ccccc2)c1C(=O)OCC(=O)Nc1ccccc1,8.65% (inactive),–
CC(=O)Nc1ccc(NC2=CC(=O)c3ccccc3C2=O)cc1,-5.82% (inactive),–
O=C1C=C(Nc2ccccc2)C(=O)c2ccccc21,-2.9% (inactive),–

SMILES,inhibition,inhibition [1]
O=C(NC1=C(Nc2ccc(Cl)cc2)C(=O)c2ccccc2C1=O)c1ccccc1,-1.83% (inactive),–
O=C(Nc1ccccc1Cl)c1ccccc1,1.49% (inactive),–
O=C(Nc1cccc(Cl)c1)C1C2C=CC3(O2)C1C(=O)N(CCCN1CCCCC1)C3C(=O)NC1CCCCC1 (stereo unspecified),-16% (inactive),–
Cc1ccc(OCCCc2c(C)n[nH]c2C)cc1,-5.36% (inactive),–
CCCC1CC(CSc2ncn[nH]2)OC1=O (stereo unspecified),-12.3% (inactive),–
Cc1ccc(S(=O)(=O)N(CC(=O)N2CCOCC2)c2ccc(Br)cc2)cc1,-8.01% (inactive),–
Cc1ccc2ccc(S(=O)(=O)NCc3ccccn3)cc2c1,-1.67% (inactive),–
COc1cccc(CNC(=O)c2ccc(CS(=O)Cc3ccc(C)cc3)o2)c1 (stereo unspecified),-4.44% (inactive),–
O=C(Nc1ccc(S(=O)(=O)NCc2ccco2)cc1)c1cccc(F)c1,-4.85% (inactive),–
COc1ccc(C2CC(c3ccccc3)=NN2c2ccc(C(N)=O)cc2)cc1 (stereo unspecified),-4.66% (inactive),–
COc1ccc(C2CC(c3ccccc3)=NN2c2ccc(N)cc2)cc1 (stereo unspecified),-12.8% (inactive),–
N#C/C(=C\c1cccc(Oc2ccc(C(F)(F)F)cc2[N+](=O)[O-])c1)c1nc2ccccc2[nH]1,-4.47% (inactive),–
CCN(CC)C(=O)c1ccc(NS(=O)(=O)c2ccc(/C=C/C(=O)O)cc2)cc1,2.19% (inactive),–
CC1=C/C(=C(\c2ccc(O)c(C)c2)c2ccccc2S(=O)(=O)O)C=CC1=O,0.65% (inactive),3.04%
CC1=CC(=O)C=C/C1=C(/c1ccc(O)cc1C)c1ccccc1S(=O)(=O)O,-1.47% (inactive),–
Cc1cc(C(=O)CS(=O)(=O)c2ccccc2)cc(C)c1O,-11.8% (inactive),–
CC1=C/C(=C(/c2ccc(O)c(C)c2)c2ccccc2S(=O)(=O)O)C=CC1=O,-1.1% (inactive),–
O=C(NC(=O)c1ccccc1)OCCN1C(=O)c2ccccc2C1=O,-5.92% (inactive),–
Cc1cc(S(=O)(=O)N2CCOCC2)ccc1OCC(=O)Nc1ccccc1C(F)(F)F,-3.32% (inactive),–
OCCNc1c2ccccc2nc2ccccc12,-2.34% (inactive),–
OCCNc1nc2ccccc2nc1NCCO,15.3% (inactive),–
CC#CCCc1nc2ccccc2c(=O)n1N,-9.73% (inactive),–
COCCCNC(=O)CCc1nc(-c2ccccc2Cl)no1,-2.35% (inactive),–
O=C(O)COc1ccc(/C=N/NC(=O)c2cn(-c3ccccc3)nc2-c2ccccc2)cc1,5.65% (inactive),–

SMILES,inhibition,inhibition [1]
CC(C)N1C(=O)CCN(C=O)c2ccccc21,-9.31% (inactive),–
CCOc1ccc(C2C(C(=O)c3ccc(C)o3)=C(O)C(=O)N2c2nc(C)c(C(=O)OC)s2)cc1 (stereo unspecified),10.7% (inactive),–
CCOC(=O)c1sc(N2C(=O)C(O)=C(C(=O)c3ccco3)C2c2ccco2)nc1C (stereo unspecified),-2.93% (inactive),–
CCOC(=O)c1sc(N2C(=O)C(O)=C(C(=O)c3ccco3)C2c2cccc([N+](=O)[O-])c2)nc1C (stereo unspecified),-0.32% (inactive),–
COC(=O)c1sc(N2C(=O)C(O)=C(C(=O)c3ccc(C)o3)C2c2ccc(F)cc2)nc1C (stereo unspecified),-6.35% (inactive),–
COc1ccc(CC(=O)Nc2sc3c(c2C(N)=O)CCCC3)cc1,-5.87% (inactive),–
CCC(C)(C)NC(=O)Cn1c(-c2ccccc2)cc(C(C)=O)c1C,1.78% (inactive),–
O=C(CCN1N=C(c2ccccc2)CCC1=O)NCC1CCCO1 (stereo unspecified),6.81% (inactive),–
CSc1nnc(-c2ccccc2N=Cc2c(C)[nH]n(-c3ccccc3)c2=O)c(=O)[nH]1,11.5% (inactive),–
Cc1nn(-c2ccc3ccccc3c2)c(=O)c2ccccc12,-4.49% (inactive),–
Cc1ccc2nc(N3C(=O)C(O)=C(C(=O)c4ccco4)C3c3ccc(O)cc3)sc2c1 (stereo unspecified),3.66% (inactive),–
Cc1cc(C)c2nc(N3C(=O)C(O)=C(C(=O)c4ccco4)C3c3ccco3)sc2c1 (stereo unspecified),1.47% (inactive),–
Cc1ccc2nc(N3C(=O)C(O)=C(C(=O)c4ccc(C)o4)C3c3cccc(O)c3)sc2c1 (stereo unspecified),0.73% (inactive),–
Cc1ccc2nc(N3C(=O)C(O)=C(C(=O)c4ccco4)C3c3ccc(C)o3)sc2c1 (stereo unspecified),-8.15% (inactive),–
Cc1nn(CCCC(=O)NCc2ccccc2)c(C)c1[N+](=O)[O-],-1.91% (inactive),–
CCCn1c(N)c(N(CCOC)C(=O)c2ccc([N+](=O)[O-])c(C)c2)c(=O)[nH]c1=O,-3.56% (inactive),–
COc1ccc(S(=O)(=O)N2CCN(C(=O)Cc3cccs3)CC2)cc1,-2.65% (inactive),–
CC(C)c1nc2ccc(NC(=O)C3CCCCC3)cc2[nH]1,4.05% (inactive),–
O=C(C1=C(O)C(=O)N(CCN2CCOCC2)C1c1ccco1)c1cc2ccccc2o1 (stereo unspecified),-8.02% (inactive),–
CC(/C=N/n1c(-c2ccco2)n[nH]c1=S)=C\c1ccccc1,1.83% (inactive),–
CC(=C/c1ccccc1)/C=N/n1c(-c2ccco2)n[nH]c1=S,-1.88% (inactive),2.73%
Cc1ccc(C(=O)O)cc1NC(=O)c1ccc2c(c1)C(=O)N(c1ccc([N+](=O)[O-])cc1)C2=O,-4.57% (inactive),–
O=C(Nc1ccccc1C(=O)O)c1ccc2c(c1)C(=O)N(c1cccc([N+](=O)[O-])c1)C2=O,17.6% (inactive),–
Cc1cc(C(=O)CSc2nnc(N)s2)c(C)n1Cc1ccco1,-12.5% (inactive),–

SMILES,inhibition,inhibition [1]
COc1ccccc1N1C(=O)C(Cl)=C(N2CCCC2)C1=O,-1.98% (inactive),0.315%
COc1ccc(N2C(=O)C(Cl)=C(N3CCN(Cc4ccccc4)CC3)C2=O)cc1,-1.61% (inactive),–
COc1ccc(N2C(=O)C(Cl)=C(N3CCCC3)C2=O)cc1,-10.6% (inactive),–
CCc1ccc(N2C(=O)C(Cl)=C(N3CCCCCC3)C2=O)cc1,-5.23% (inactive),–
CCOc1ccc(N2C(=O)c3ccccc3C2=O)cc1,1.62% (inactive),–
CCOc1ccc(N2C(=O)CC(N3CCOCC3)C2=O)cc1 (stereo unspecified),-2.04% (inactive),–
CCc1ccc(N2CCN(C(=O)N3CCOCC3)CC2)cc1,-8.84% (inactive),–
COc1ccc(OC)c(N2C(=O)C(Cl)=C(N3CCCCC3)C2=O)c1,0.68% (inactive),–
COc1cccc(-c2nc3ccc(C(=O)N4CCCC(O)C4)cc3o2)c1 (stereo unspecified),-1.93% (inactive),–
CSc1ccc(CN(C)C(=O)c2ccc(S(=O)(=O)Nc3c(C)n(C)n(-c4ccccc4)c3=O)cc2)cc1,-9.48% (inactive),–
CCOC(=O)CSc1nnnn1-c1cc(OC)ccc1OC,-2.05% (inactive),–
C=CC[C@H](CC(=O)NCCO)C(=O)NCCOC(=O)[C@@H](CC=C)Cc1ccc(F)cc1,-5.62% (inactive),–
CCCNC(=O)N1C2=NC(C(=O)OC)=C(C(=O)OC)[C@@H]3N(Cc4ccccc4)c4ccccc4[C@]23C[C@H]1CO,-2.73% (inactive),–
O=C(O)c1ccc2c(c1)C1C=CCC1C(c1ccncc1)N2 (stereo unspecified),-11.1% (inactive),–
CCCC1Nc2ccc(C(=O)O)cc2C2C=CCC12 (stereo unspecified),11.1% (inactive),–
O=C(O)C1Nc2ccc(Br)cc2C2C=CCC12 (stereo unspecified),55.7% (inactive),–
CC(C)CNC(=O)C1Nc2ccc(C(F)(F)F)cc2C2C=CCC12 (stereo unspecified),2.4% (inactive),–
CCOC(=O)C1Nc2ccc(Br)cc2C2C=CCC12 (stereo unspecified),5.02% (inactive),–
CCOC(=O)C1Nc2ccc(C)cc2C2C=CCC12 (stereo unspecified),8.8% (inactive),–
CCOC(=O)c1ccc2c(c1)C1C=CCC1C(C(=O)OCC)N2 (stereo unspecified),10.8% (inactive),–
CC(=O)c1ccc2c(c1)C1C=CCC1C(c1ccncc1)N2 (stereo unspecified),50.2% (inactive),–
